The values below come from PubChem BioAssay.

Unmarked numbers belong to inactive results. Activity calls are given as the source filed them.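 The calls were made as follows: active = inhibition at or above 50% relative to wild type and mutant plate controls; inactive = inhibition below 50%.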

This assay is described as follows: loss of swimming-algae plug formation – whole organism, Chlamydomonas reinhardtii, WT vs cilia-less mutant, absorbance, 96-well, primary screen (AID 463189).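 Also: 0% = wild type cc124 cells in DMSO and 100% = ciliumless bld1 mutant cells.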 As to conditions: Chlamydomonas reinhardtii gravitaxis, OD600 absorbance, 2 days; at 10 µM; stronger effect = higher value.
For the compound `CN1CCC2(CCN3CCc4c(oc5ccccc45)C3C2)N(C)C1=O` (stereo not given), the inhibition was -3.27%.
As to `NC(=O)CNCCC(c1ccccc1)c1ccccc1`, the inhibition is -2.16%.
Consider `CCCCCCN(CCCCCC)C(=O)Cc1c(-c2ccc(F)cc2)[nH]c2ccccc12`, for which the inhibition was 8.52%.
As for `CCCn1c(=O)c2c(ncn2C)n(CCC)c1=O`, the inhibition is 6.81%.
Consider `NCCCCN`, for which the inhibition is -2.36%.
With `NCC(O)C1CCCCCCC1` (stereo not given), the inhibition was 2.73%.
Take `CC1(C)CCC2=C(O1)c1ccccc1C(=O)C2=O`: the inhibition is 153% (active).
Turning to `CCCC(CCC)C(=O)O`, the inhibition was 2.56%.
Regarding `COc1ccc2[nH]cc(CCNC(C)=O)c2c1`, the inhibition was 13.5%.
`Ic1ccc(N2CCN(Cc3c[nH]c4ncccc34)CC2)cc1`: the inhibition was 7.68%.
With `Nc1nc(Nc2ccccc2)nc2c1ncn2[C@@H]1O[C@H](CO)[C@H](O)C1O` (stereo not given in full), the inhibition is -1.98%.
Regarding `c1cnc2c(c1)ccc1cccnc12`, the inhibition was 10.8%.
As for `Cc1ccc(C(=O)O[C@H](C(=O)O)[C@H](OC(=O)c2ccc(C)cc2)C(=O)O)cc1` (tested in a mixture with another compound), the figure is 5.96%.
With `Cc1cccc(C)c1NC(=O)C[N+](C)(C)C`, the inhibition is 7.92%.
With `CC[C@@H]1Cc2cc(O)ccc2C2=C1c1ccc(O)cc1C[C@H]2CC`, the inhibition is 0.094%.
For the compound `Cc1ccc(OCC(O)C(C)NC(C)C)c2c1CCC2` (stereo not given), the inhibition was -3.42%.
In the case of `CN1C2CCC1CC(OC(c1ccccc1)c1ccccc1)C2` (stereo not given), the inhibition was 1.86%.
Regarding `C[N+](C)(CCCCCC[N+](C)(C)CCCN1C(=O)c2cccc3cccc(c23)C1=O)CCCN1C(=O)c2cccc3cccc(c23)C1=O`, the inhibition was 101% (active).
As for `CC(C)C1C2CCC(C2)C1N` (stereo not given), the inhibition is 3.56%.
Regarding `O=c1[nH]ccc2c(O)cccc12`, the inhibition is 3.93%.
Turning to `CC(C)CN(C)c1nc(N)c(C(=O)N=C(N)N)nc1Cl`, the inhibition is -3.31%.
Regarding `CCCCCCCC/C=C\CCCCCCCC(=O)NCCc1ccc(O)c(O)c1`, the inhibition was -1.34%.
On to `O=C(Nc1cccc(C(=O)Nc2ccc(S(=O)(=O)O)c3cc(S(=O)(=O)O)cc(S(=O)(=O)O)c23)c1)Nc1cccc(C(=O)Nc2ccc(S(=O)(=O)O)c3cc(S(=O)(=O)O)cc(S(=O)(=O)O)c23)c1`, for which the inhibition was 1.9%.
As for `O=C(c1ccc(OCCN2CCCCC2)cc1)c1c(-c2ccc(O)cc2)sc2cc(O)ccc12`, the inhibition was 4.7%.
For `CCNC(=O)C1OC(n2cnc3c(NCc4ccccc4)ncnc32)C(O)C1O` (stereo not given), the inhibition is -0.03%.
Turning to `O=c1[nH]c2cc(Cl)c(Cl)cc2[nH]c1=O`, the inhibition is 5.88%.
Regarding `CN/C(=C\[N+](=O)[O-])NCCSCc1ccc(CN(C)C)o1`, the inhibition was 1.86%.
`CC1=C(/C=C/C(C)=C/C=C/C(C)=C/C(=O)Nc2ccc(O)cc2)C(C)(C)CCC1`: the inhibition is 1.68%.
Turning to `COc1ccc2c(c1)c(CC(=O)N1CCOCC1)c(C)n2C(=O)c1ccc(Cl)cc1`, the inhibition was 6.6%.
As to `CN(C)c1ccc(/C=C2\C(=O)Nc3ccccc32)cc1`, the inhibition is 4.05%.
On to `O=C(Nc1ccc([N+](=O)[O-])cc1Cl)c1cc(Cl)ccc1O`, for which the inhibition is 43.4%.
For the compound `COc1cc2nc(N3CCN(C(=O)OCc4ccccc4)C(C(=O)NC(C)(C)C)C3)nc(N)c2cc1OC` (stereo not given), the inhibition was -7.21%.
As for `CCN(Cc1ccncc1)C(=O)C(CO)c1ccccc1` (stereo not given), the figure is 7.61%; as for `N.N.N.N.N.N.N.N.N.N.N.N.N.N.O.O.[Cl-].[Cl-].[Cl-].[Cl-].[Cl-].[Cl-].[Ru+4].[Ru+5].[Ru+5]`, 97.5% (active); as for `COc1ccc2c(c1)c(CC(=O)O)c(C)n2Cc1ccc(F)cc1`, 4.4%.
As for `C=C1C(=O)O[C@@H]2[C@H]3O[C@]3(C)CCC=C(C)CC[C@@H]12`, the figure is 4.91%; as for `CCCC(=O)NCCc1c2n(c3ccc(OC)cc13)Cc1ccccc1-2`, -1.81%; as for `CC1CC2C3CCC4=CC(=O)C=C[C@]4(C)[C@@]3(F)[C@@H](O)C[C@]2(C)[C@@]1(O)C(=O)CO` (stereo not given in full), 5.99%.
On to `O=C(O)[C@@H]1C[C@@H](C(=O)O)N1`, for which the inhibition was -5.37%.
The value for `O=C(O)Cc1ccc(O)c(O)c1` was 5.56%.

As usually defined, the inhibition is the drop in the measured response relative to a control, in per cent.
